# This excerpt belongs to a sample that is enriched for hits.
# Pf Dd2 inh: inhibitors of Plasmodium falciparum Dd2 growth; Potency, µM (doses to about 28.9 µM), for inactives: top-dose activity, negative = inhibition, most hits filed as inhibitors; P. falciparum Dd2 growth, SYBR Green, 72 h; hit rate 4.3% among 120,000; active means well fitted inhibition curve with a large enough effect;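 further: plate controls were DMSO vehicle for no effect and reference drug for full effect; nearly all actives have a fitted effect of over 65% in size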
#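 Infected erythrocytes (Dd2, 0.3% parasitemia, 2.5% hematocrit final) are added to compound in RPMI-1640/Albumax II medium, grown 72 h at 37C in low oxygen, then lysed with saponin/Triton-X containing SYBR Green and read by fluorescence.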
# Active calls of the source: *; i = inactive; [ ] = dose if it differs, or a comment. Potency means the concentration at half of the fitted maximal effect.
SMILES,Pf Dd2 inh
CN1CC(=O)N(C2CCCNCC2)Cc2c1ncnc2N1CCC(O)CC1 (stereo not drawn),14%
Cc1noc(-c2ccn3c(CNC(=O)C(C)c4ccccc4)nnc3c2)n1 (stereo not drawn),i
CN(C)c1ccc(CNC(=O)C2CCN(S(=O)(=O)c3ccc4c(c3)oc(=O)n4C)CC2)cc1,15%
CN(Cc1cccnc1)Cc1nc(C2(O)CCN(C(=O)c3ccc(F)cc3)CC2)cs1,-3%
CC(C)CCC(=O)N1CCC2(CC1)CC(O)CCO2 (stereo not drawn),21%
Cc1ccc(NC(=O)CN(C)S(=O)(=O)c2cccc3cccnc23)cc1F,i
COCCN1CC(CO)C2(CCN(Cc3ccc(F)c(F)c3)CC2)C1 (stereo not drawn),-20%
CC1=Nc2cc(C(=O)NC3CCCC3)ccc2Sc2ccc(C)cc21,-17%
CNC(=O)CCn1ncc2cc(OC3CCc4cccc(-c5ccnc(OC)c5)c43)ccc21 (stereo not drawn),-7%
COCCN1CC(CO)C2(CCN(Cc3cccc(C#N)c3)CC2)C1 (stereo not drawn),-7%
Cc1ncc2n1C(=O)N(C1CCN(C(=O)c3ccccc3Cl)CC1)C2,10%
Cc1ccsc1C(=O)N1CCCC(c2noc(COc3ccccc3F)n2)C1 (stereo not drawn),9%
O=C(N[C@@H]1CN(Cc2ccc(F)cc2Cl)C[C@H]1CO)C1CC1,-5%
CCOc1ccc(NC(=O)Cn2nc(Cc3ccncc3)c3ccccc3c2=O)cc1,-8%
CCc1nccc(CN2CCCC(CC3CC3)(C(=O)O)C2)n1 (stereo not drawn),-8%
O=C(Nc1ccc2ncnc(N3CCCCC3)c2c1)c1ccccc1Br,i
Cc1ccc(OCC(=O)N2CCN(CCc3ccncc3)CC2)cc1C,10µM*
O=C(Nc1ccccc1F)N1CCC2(CCCN(C3CCCCC3)C2=O)C1 (stereo not drawn),-12%
COCc1cc(CC2(NC3CCN(C(C)=O)CC3)COC2)no1,-8%[44.1 µM]
CC(=O)c1cccc(Nc2c3c(nc4nc(-c5cccs5)nn24)CCCC3)c1,11µM*
COc1ccc(C(=O)N2CCC3(CC2)CCN(Cc2cccs2)c2ccccc2O3)cc1,-19%
O=C([C@@H]1C[C@H](Oc2ccccc2)CN1C(=O)c1cnccn1)N1CCOCC1,-21%
Cc1ccccc1-n1nc(C)c([C@H]2C=C[C@@H](OC(=O)N[C@H](C)c3ccccc3)C2)c1C,-8%[44.1 µM]
COc1ccc(CN2CCOC[C@H](Oc3cccc(C)n3)C2)cc1,i
COC(=O)[C@@H]1Cc2ncn(Cc3ccc(OC)cc3)c2CN1Cc1cccc(C#N)c1,13µM*
SMILES,Pf Dd2 inh
CCOc1ccc(CN2CCN(c3ncnc4sc5c(c34)CC(C)CC5)CC2)cc1 (stereo not drawn),25%
COc1ccc(S(=O)(=O)N2CCC3(CC2)CC(OC)CCO3)cc1 (stereo not drawn),12%
COc1cccc(CC(=O)N2CCCN(S(C)(=O)=O)C(c3ccccc3)CC(=O)NCC2)c1 (stereo not drawn),-11%
CN(C)CCN(C)Cc1cn(Cc2ccccc2)nc1-c1ccc2c(c1)OCO2,10µM*
CCCNC(=O)CN1CN(c2ccccc2)C2(CCN(C(=O)Nc3ccc(CC)cc3)CC2)C1=O,-17%
COCCN1C(=O)c2ccccc2C(C(=O)NC2CCCCCC2)C12CCCC2 (stereo not drawn),-13%
O=C1CN(C(=O)CCC(=O)N2CCCC(Cc3nncn3Cc3ccccc3)C2)c2ccccc2N1 (stereo not drawn),i
CCNC(=O)[C@@H]1C[C@H](N)CN1S(=O)(=O)c1cc(C)cc(C)c1,-17%
COc1ccc(NC(=O)C2(Cc3ccccc3)CCCCC(=O)N2)c(OC)c1 (stereo not drawn),i
CNC(=O)[C@@H]1C[C@H](Oc2cccnc2)CN1C(=O)c1ccco1,0%
CNC(=O)Nc1ccc(C2(C(=O)NCc3ccco3)CCC2)cc1,1%
Cn1c(-c2ccc(CN3CCc4[nH]cnc4C3C(=O)O)o2)nc2ccccc21 (stereo not drawn),-10%
CCS(=O)(=O)N1CCC(F)(c2nc(-c3ccccc3)no2)CC1,-19%
CCOC(=O)c1cc(-c2ccc(OC)cc2)nn1Cc1ccccc1,-1%
COC[C@H]1CCCN1C(=O)CC[C@@H]1CNC(=O)[C@@H]2C[C@H](NC(=O)Nc3ccc(F)cc3F)CN12,-3%
CC1(CCCCN2CCOCC2)COc2ccc(C(=O)NCc3ccco3)cc2N1 (stereo not drawn),-13%[44.1 µM]
CCc1ccc(NC(=O)CN2C(=O)C3(SCC(=O)N3c3ccccc3)c3ccccc32)cc1 (stereo not drawn),11µM*
CC(C)(Oc1nn(CCN2CCOCC2)c2ccccc12)C(=O)NCc1ccccc1,11µM*
CCCCS(=O)(=O)c1nc(-c2ccc(Br)cc2)cc(-c2ccccc2)c1C#N,5µM*
CC(C)n1ccnc1C1CCCN(Cc2cscn2)C1 (stereo not drawn),12%
COc1cc2nc(Nc3cccc(F)c3)nc(N)c2cc1OC,2.2µM*
COc1ccccc1C(=O)NC1CCN(c2cc(C(F)(F)F)nc(C)n2)CC1,-4%
COc1ccccc1CCC(=O)N1CCC(Cc2nc(-c3cnccn3)no2)CC1,18%
O=c1c2c(n(Cc3ccccc3)n1-c1ccccc1)CN(Cc1ccc3[nH]ccc3c1)CC2,3.2µM*
O=C(c1cccc(F)c1)N1CCCC(Cc2noc(-c3ccncc3)n2)C1 (stereo not drawn),9%
SMILES,Pf Dd2 inh
CCc1ccccc1S(=O)(=O)N1CCC(n2cnnc2CCOC)CC1,1%
O=S(=O)(c1ccccc1)N1CCC(Cc2nncn2-c2ccccc2)CC1,i
Cc1ccnc(NC(c2ccccc2F)c2ccc3cccnc3c2O)c1 (stereo not drawn),6.3µM*
COc1ccc(C)cc1NC(=O)Cn1ccn2nc(-c3ccc(F)cc3)c(CO)c2c1=O,-22%
COc1ccc(CC(=O)Nc2ccc([C@H]3OCC(=O)N(Cc4nccn4C)[C@@H]3CO)cc2)cc1,i
COc1ccc(CNC(=O)C[C@@H]2CCNC[C@@H]2Cc2cc(COc3ccccc3)on2)cc1OC,-19%
CC(=O)N1CC2(CCCN2C(=O)CCC(=O)O)Cc2ccccc21 (stereo not drawn),18%
Cc1ccc(O)c(NC(=O)c2cc(-c3ccccc3O)no2)c1,2.2µM*
COc1ccc(C(=O)NC2CCCN(c3cc(-c4ccccc4)[nH]n3)C2)cc1 (stereo not drawn),-23%
Cc1cc(OC2CN(Cc3cccc4ccccc34)C2)ccc1F,i
CC(=O)c1ccc(N2CCN(C(=O)CCCn3c(=O)[nH]c4ccsc4c3=O)CC2)cc1,i
CCCC1=Nc2cc(C(=O)NCc3ccccc3)ccc2Sc2ccccc21,11µM*
CCn1cc(CN(C)C2CCc3nn(CC4CC4)c(=O)n3CC2)c(C)n1 (stereo not drawn),2%
CN(C)C(=O)c1nc(-c2ccc(S(C)(=O)=O)cc2)c2cnccn12,-3%
COc1ccc(-c2cn3c(n2)sc2cc(C(=O)NCc4cccc(F)c4)ccc23)cc1,20%
CCN(CC)C(=O)CC[C@H]1CNC(=O)[C@H]2NCC[C@H]2N1C,18%[44.1 µM]
CCOc1ccc(-c2nnc(SCC(=O)Nc3ccc(C)cc3C)o2)cc1,16%
